The text below walks through data of the supplement of paper PMC4962491.

In this assay the test system is FaDu. Nature of the assay: mitochondrial oxygen consumption rate normalised to cell number, Z score vs plate DMSO wells; higher = higher oxygen consumption (negative = OCR reduction). The note with it: treatment time 24 h, assay medium: 5 mM glucose, 5 mM pyruvate, 4 mM glutamine. Here is the method: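 Secondary screen: FaDu cells were incubated 24 h with the top 130 primary hits at 0.08, 0.4, 2 or 10 uM. Mitochondrial-specific OCR (basal minus antimycin A) was measured on a Seahorse XF96 in medium with 5 mM glucose, 5 mM pyruvate and 4 mM glutamine and normalised to Hoechst cell number. OCR score = (OCR - mean of plate DMSO wells) / SD of plate DMSO wells. Three repeats.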

± gives the standard deviation of the averaged measurements.
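Further: compound exposure in DMEM (4 mM L-glutamine, 5 mM glucose), antimycin A injected at 2 µM after the basal reading and its residual OCR subtracted from basal.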

Turning to `CN1[C@@H]2CC[C@H]1C[C@@H](OC(=O)c1c[nH]c3ccccc13)C2`, the “mitochondrial oxygen consumption rate normalised” value runs as follows: (0.08 µM) 0.168 ± 1.4; (0.4 µM) 1.48 ± 0.79; (2 µM) -0.138 ± 1.6; (10 µM) -1.06 ± 2.5.

On to `CCCCC(CC)CN=C(N)N=C(N)NCCCCCCNC(N)=NC(N)=NCC(CC)CCCC` (stereo not drawn), for which the “mitochondrial oxygen consumption rate normalised” value was -1.69 ± 0.36 (0.08 µM), 1.12 ± 0.29 (0.4 µM), -0.611 ± 2 (2 µM) and -10.4 ± 0.54 (10 µM).

On to `C=CC1=C(C)c2cc3[nH]c(cc4nc(cc5[nH]c(cc1n2)c(C)c5CCC(=O)O)C(CCC(=O)O)=C4C)c(C)c3C=C`, for which the “mitochondrial oxygen consumption rate normalised” value is 0.0776 ± 2.3 (0.08 µM), 1.29 ± 2 (0.4 µM), 0.447 ± 0.95 (2 µM) and -1.43 ± 1.3 (10 µM).

As to `CO[C@H]1C[C@H](O[C@H]2[C@H](C)O[C@@H](O[C@@H]3/C(C)=C/C[C@@H]4C[C@@H](C[C@]5(C=C[C@H](C)[C@@H](C6CCCCC6)O5)O4)OC(=O)[C@@H]4C=C(C)[C@@H](O)[C@H]5OC/C(=C\C=C\[C@@H]3C)[C@]54O)C[C@@H]2OC)O[C@@H](C)[C@@H]1O`, the “mitochondrial oxygen consumption rate normalised” value runs as follows: (0.08 µM) 0.113 ± 1.2; (0.4 µM) 1.33 ± 0.39; (2 µM) -0.504 ± 1.2; (10 µM) -2.82 ± 1.1.

For `CO[C@@]12[C@H](COC(N)=O)C3=C(C(=O)C(C)=C(N)C3=O)N1C[C@@H]1N[C@@H]12`, the “mitochondrial oxygen consumption rate normalised” value runs as follows: (0.08 µM) -0.603 ± 0.39; (0.4 µM) 1.96 ± 0.85; (2 µM) -1.73 ± 1.2; (10 µM) -3.99 ± 1.3.

Turning to `c1ccc2c(c1)CCCC2C1=NCCN1` (stereo not drawn), the “mitochondrial oxygen consumption rate normalised” value (0.08 µM) is -1.42 ± 2.7, the “mitochondrial oxygen consumption rate normalised” value (0.4 µM) is -0.536 ± 1.1, the “mitochondrial oxygen consumption rate normalised” value (2 µM) is -0.793 ± 1 and the “mitochondrial oxygen consumption rate normalised” value (10 µM) was -0.259 ± 1.

With `C=CCOC(Cn1ccnc1)c1ccc(Cl)cc1Cl` (stereo not drawn), the “mitochondrial oxygen consumption rate normalised” value is -0.655 ± 2.4 (0.08 µM), 0.416 ± 2.9 (0.4 µM), -0.3 ± 1.2 (2 µM) and -0.245 ± 0.57 (10 µM).

With `Cc1cc(CC(C)CC(C)(C)C)n(O)c(=O)c1` (stereo not drawn), the “mitochondrial oxygen consumption rate normalised” value reads like this: (0.08 µM) 0.0907 ± 1.2; (0.4 µM) 0.402 ± 0.1; (2 µM) -4.87 ± 1.5.

Turning to `CNC(=O)c1cc(Oc2ccc(NC(=O)Nc3ccc(Cl)c(C(F)(F)F)c3)cc2)ccn1`, the “mitochondrial oxygen consumption rate normalised” value is -1.33 ± 0.69 (0.08 µM), -0.411 ± 0.42 (0.4 µM), -1.86 ± 0.2 (2 µM) and -12.1 ± 0.9 (10 µM).

Take `C[C@@H]1O[C@@H](OC[C@H]2O[C@@H](Oc3c(-c4ccc(O)c(O)c4)oc4cc(O)cc(O)c4c3=O)[C@H](O)[C@@H](O)[C@@H]2O)[C@H](O)[C@H](O)[C@H]1O`: the “mitochondrial oxygen consumption rate normalised” value runs as follows: (0.08 µM) 0.0147 ± 1.7; (0.4 µM) 1.67 ± 0.68; (2 µM) -0.481 ± 2.6; (10 µM) 1.74 ± 2.4.

As for `COc1c2occc2cc2ccc(=O)oc12`, the “mitochondrial oxygen consumption rate normalised” value is, setting by setting: (0.08 µM) -0.411 ± 1.2; (0.4 µM) 0.146 ± 0.75; (2 µM) -0.807 ± 2.3; (10 µM) -1.8 ± 2.2.
